# From PubChem BioAssay
# Where “and” joins values, the source holds several entries; their conditions need not be identical. Equal entries are not always repeated. Results filed as inconclusive are left out. Calls of active or inactive are those of the source.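 How the source made its calls, unless noted: active means mean z-score across replicates of 1.96 or higher in either the MELAS or the Rieske mutant cell line; inactive means the rest.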 Peptide text beside a SMILES is read from it.
# Legend:
# [1] = viability loss in pontine glioma line – cell-based, SU-DIPG-XXV, MIPE5.0, CellTiter-Glo, qHTS, dose response (AID 1347065; cut-off not given, nearly all actives have AC50 up to about 26 µM;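 further: cells exposed to compound for 48 hours before ATP readout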); settings: CellTiter-Glo ATP luminescence
# [2] = SU-DIPG-XXV glioma cell viability, MIPE5.0 library, qHTS (AID 1347068; cut-off not given, nearly all actives have IC50 up to about 30 µM)
# [3] = sensitizers of A549 cells to miR-34 induction, primary screen, imaging, A549 dox-inducible miR-34, nuclei and caspase counts (AID 1347080;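 active means compounds whose cell count with miR-34 switched on is under 0.7 times the count with it off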); settings: A549 miR-34 inducible, Hoechst nuclei count, 48 h
# [4] = survival rescue of mitochondrial mutant cells in low glucose, primary screen, MELAS cybrids, Rieske KO mouse fibroblasts, CellTiter-Glo (AID 1508586);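 further: z relative to plate mean and SD of compound and empty wells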
# [5] = target: NAD(+) hydrolase SARM1 (Homo sapiens) (UniProt Q6SZW1); experiment: SARM1 TIR NADase inhibitors, cell lysate, NAD-Glo luminescence (AID 1508614;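 active means compound whose remaining NAD level is above about 45 nM, limit read from the data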); settings: SAM-TIR HEK293T lysate NADase, at 1 µM, stronger effect = higher value
# [6] = target: Mitogen-activated protein kinase 7 (Homo sapiens) (UniProt Q13164); experiment: ERK5 transactivation activators in reporter cells, primary screen, cell-based, HTS (AID 1508626;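 active means luciferase signal above three times the same-plate solvent-only control wells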;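 further: luciferase driven by Gal4-ERK5 fusion binding five Gal4 sites before minimal TATA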); settings: HeLa Gal4-ERK5 transactivation, 18 h, at 5 µM, stronger effect = higher value
# [7] = SU-DIPG-VI glioma cell viability, MIPE4.0 library, CellTiter-Glo luminescence, qHTS (AID 1347066; cut-off not given, nearly all actives have AC50 up to about 30 µM;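 further: cells exposed to compound for 48 hours before readout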); settings: CellTiter-Glo ATP luminescence
# [8] = JHH-DIPG-1 glioma cell viability, MIPE5.0 library, CellTiter-Glo luminescence, qHTS (AID 1347067; cut-off not given, nearly all actives have AC50 up to about 26 µM;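 further: cells exposed to compound for 48 hours before readout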); settings: JHH-DIPG-1 glioma viability, CellTiter-Glo ATP luminescence
# [9] = viability rescue of complex I mutant cybrids, primary screen, cell-based, galactose medium, ATP luminescence (AID 1645843;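 active means z-score of at least 1.8 in each of two replicates, scored against plate mean and spread of sample wells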;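 further: positive z means more ATP and so rescue of galactose-driven cybrid death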); settings: complex I mutant cybrid cells, 72 h, stronger effect = higher value
# [10] = phospholipid biosynthesis inhibitors in animal cells, primary screen, cell-based, LOPAC library, screen 4 (AID 1347384; call rule not given here); settings: phospholipid biosynthesis inhibition screen, at 10 µM
# [11] = stronger effect = lower value, cell number ratio, induced over uninduced
# [12] = measured here: relative caspase fold change +Dox/-Dox
# [13] = measured here: total cells with miR-34 induction, stronger effect = lower value
# [14] = measured here: total cells without miR-34 induction
# [15] = MELAS cybrid survival, CellTiter-Glo 48 h, stronger effect = higher value
# [16] = Rieske KO mouse fibroblast survival, CellTiter-Glo 72 h
# Mitogen-activated protein kinase 7 (Homo sapiens), sequence (Q13164 whole entry, looked up, the tested form may be a part): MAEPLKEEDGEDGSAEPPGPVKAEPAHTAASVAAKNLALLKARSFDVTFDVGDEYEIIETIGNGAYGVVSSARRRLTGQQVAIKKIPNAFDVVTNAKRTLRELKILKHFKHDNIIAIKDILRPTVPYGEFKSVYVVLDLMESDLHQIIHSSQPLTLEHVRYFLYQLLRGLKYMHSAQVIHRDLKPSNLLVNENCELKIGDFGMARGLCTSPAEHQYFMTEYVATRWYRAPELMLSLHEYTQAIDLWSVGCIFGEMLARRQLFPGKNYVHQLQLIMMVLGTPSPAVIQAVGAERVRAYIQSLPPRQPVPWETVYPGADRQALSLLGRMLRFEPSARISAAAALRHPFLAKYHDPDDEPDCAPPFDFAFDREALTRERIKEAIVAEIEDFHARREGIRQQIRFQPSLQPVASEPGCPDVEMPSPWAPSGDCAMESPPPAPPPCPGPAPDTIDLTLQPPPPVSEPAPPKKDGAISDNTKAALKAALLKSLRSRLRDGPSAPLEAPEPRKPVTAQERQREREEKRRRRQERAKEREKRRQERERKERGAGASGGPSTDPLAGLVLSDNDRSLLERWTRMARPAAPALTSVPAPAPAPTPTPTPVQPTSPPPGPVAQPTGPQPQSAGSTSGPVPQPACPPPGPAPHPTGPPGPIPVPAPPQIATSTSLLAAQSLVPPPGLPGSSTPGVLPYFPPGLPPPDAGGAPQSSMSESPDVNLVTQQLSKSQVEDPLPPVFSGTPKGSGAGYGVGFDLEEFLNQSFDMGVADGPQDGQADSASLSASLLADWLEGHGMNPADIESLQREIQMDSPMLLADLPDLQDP
# NAD(+) hydrolase SARM1 (Homo sapiens), sequence (Q6SZW1 whole entry, looked up, the tested form may be a part): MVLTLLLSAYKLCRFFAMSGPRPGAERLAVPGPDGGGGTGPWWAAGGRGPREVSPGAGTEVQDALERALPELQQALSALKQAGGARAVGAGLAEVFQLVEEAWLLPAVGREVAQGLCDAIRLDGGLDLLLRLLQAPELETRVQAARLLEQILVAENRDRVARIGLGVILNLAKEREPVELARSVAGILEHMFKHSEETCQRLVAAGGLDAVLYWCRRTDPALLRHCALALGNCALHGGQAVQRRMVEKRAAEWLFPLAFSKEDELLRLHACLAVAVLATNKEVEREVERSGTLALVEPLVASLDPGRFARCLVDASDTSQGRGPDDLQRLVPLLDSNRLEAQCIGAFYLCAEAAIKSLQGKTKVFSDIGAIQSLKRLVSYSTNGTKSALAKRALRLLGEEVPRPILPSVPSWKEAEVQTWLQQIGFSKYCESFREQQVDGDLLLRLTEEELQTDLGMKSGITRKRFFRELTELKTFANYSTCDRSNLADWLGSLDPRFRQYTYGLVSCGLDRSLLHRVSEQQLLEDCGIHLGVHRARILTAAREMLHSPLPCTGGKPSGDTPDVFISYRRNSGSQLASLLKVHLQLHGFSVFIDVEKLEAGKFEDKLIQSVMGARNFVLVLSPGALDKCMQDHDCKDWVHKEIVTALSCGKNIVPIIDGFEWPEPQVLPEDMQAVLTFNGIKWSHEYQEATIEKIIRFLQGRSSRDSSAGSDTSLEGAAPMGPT
Structure (SMILES),outcome [1],outcome [2],"fold change [3, 11]","fold change [3, 12]","cell count [3, 13]","cell count [3, 14]","z-score [4, 15]","z-score [4, 16]",remaining NAD [5],luciferase signal [6],outcome [7],outcome [8],z-score [9],AC50 [1],AC50 [8],outcome [10],AC50 [7]
CCCCOc1ccc(CC(=O)NO)cc1,inactive,inactive,0.904 (inactive) and 0.891 (inactive),1.17 and 0.62,7500 and 10000,8290 and 11200,-0.309 (inactive) and 0.359 (inactive),0.677 and -0.599,10 nM (inactive),44 AU (inactive),–,–,–,–,–,–,–
CCCOc1ccc(C(=O)OCCN(CC)CC)cc1N,–,inactive,–,–,–,–,0.278 (inactive) and -0.171 (inactive) and -0.393 (inactive),-0.35 and 0.529 and -1.27,10 nM (inactive),212 AU (inactive),inactive,inactive,0.735 (inactive) and 0.01 (inactive),–,–,–,–
O=C1CCc2ccc(OCCCCN3CCN(c4cccc(Cl)c4Cl)CC3)cc2N1,–,–,–,–,–,–,-0.393 (inactive) and -1.22 (inactive) and -0.905 (inactive),0.269 and 1.31 and -0.2,10 nM (inactive),–,–,–,-1.88 (inactive) and -2.22 (inactive),13.2 µM (active),–,–,–
CCCCc1ccc2nc(NC(=O)OC)[nH]c2c1,–,–,1.15 (inactive),0.509,1770,1530,-2.16 (inactive),0.696,–,–,–,–,–,0.118 µM (active),0.332 µM (active),–,–
CC(C)(C)NC(=O)[C@H]1CC[C@H]2[C@@H]3CC[C@H]4NC(=O)C=C[C@]4(C)[C@H]3CC[C@]12C,–,inactive,0.927 (inactive) and 0.774 (inactive),1.11 and 2.31,8640 and 8130,9320 and 10500,0.136 (inactive) and 0.187 (inactive),0.621 and 0.926,10 nM (inactive),–,inactive,inactive,0.465 (inactive),–,–,–,–
NCCCCCC(=O)O,inactive,inactive,–,–,–,–,-0.274 (inactive) and -0.333 (inactive),-0.165 and -1.21,10 nM (inactive),40 AU (inactive),–,inactive,1.05 (inactive),–,–,inactive,–
CN1CCC(=C2c3ccccc3C=Cc3ccccc32)CC1,–,inactive,–,–,–,–,-0.307 (inactive) and -0.043 (inactive) and -1.41 (inactive),-0.028 and 0.523 and -1.01,10 nM (inactive),20 AU (inactive),inactive,inactive,–,–,–,inactive,–
OC[C@H]1O[C@@H](O[C@@H]2[C@@H](CO)O[C@](O)(CO)[C@H]2O)[C@H](O)[C@@H](O)[C@H]1O,–,inactive,0.922 (inactive),1.95,11500,12500,–,–,10 nM (inactive),16 AU (inactive),inactive,inactive,–,–,–,–,–
Clc1ccc(C(c2ccccc2Cl)C(Cl)Cl)cc1 (stereo unspecified),–,–,1.02 (inactive) and 0.901 (inactive) and 0.92 (inactive),1.69 and 0.413 and 1.68,9100 and 8310 and 10700,8890 and 9220 and 11600,-0.255 (inactive) and -0.0992 (inactive),0.722 and 0.331,10 nM (inactive),56 AU (inactive),–,–,-1.24 (inactive),–,20.9 µM (active),inactive,23.5 µM (active)
COC(=O)[C@H](Cc1ccccc1)NC(=O)[C@@H](N)CC(=O)O (H-Asp-Phe-OMe),–,–,0.869 (inactive),2.93,11000,12600,–,–,10 nM (inactive),36 AU (inactive),inactive,inactive,–,–,–,–,–
CCC(=O)O[C@]1(C(=O)SCF)[C@H](C)C[C@H]2[C@@H]3C[C@H](F)C4=CC(=O)C=C[C@]4(C)[C@@]3(F)[C@@H](O)C[C@@]21C,–,inactive,0.882 (inactive) and 0.864 (inactive),0.631 and 0.861,6550 and 5840,7420 and 6760,0.444 (inactive),0.72,10 nM (inactive),–,inactive,inactive,0.435 (inactive),–,–,–,–
CC1=CC(=O)c2ccccc2C1=O,–,inactive,1.24 (inactive) and 1.04 (inactive) and 1.27 (inactive),0.813 and 0.493 and 0.646,1500 and 4940 and 494,1210 and 4760 and 388,-0.194 (inactive),-1.25,10 nM (inactive),128 AU (inactive),–,–,–,–,33.2 µM (active),–,8.33 µM (active)
Cc1nnc(NS(=O)(=O)c2ccc(N)cc2)s1,inactive,–,0.854 (inactive) and 0.859 (inactive) and 0.853 (inactive),1.13 and 0.759 and 2.93,8770 and 7900 and 10600,10300 and 9200 and 12500,-0.255 (inactive) and -1.45 (inactive),0.469 and 0.621,10 nM (inactive),184 AU (inactive),–,inactive,–,–,–,–,–
CCCOc1ccc2nc(NC(=O)OC)[nH]c2c1,–,–,1.06 (inactive) and 1 (inactive),1.87 and 1.28,2370 and 1800,2250 and 1790,-1.88 (inactive) and -2.12 (inactive),-0.332 and 1.54,10 nM (inactive),40 AU (inactive),–,–,-1.72 (inactive),0.235 µM (active),0.295 µM (active),–,–
